Lassa entry inh: qHTS for Inhibitors of binding or entry into cells for Lassa Virus | Lassa virus pseudotype entry inhibition, cell reporter | Potency, µM (top dose mostly 37.9 µM), for inactives: at the highest dose activity change, negative = inhibition, most hits filed as inhibitors | 1.2% of 300,000 active | AID 540256, 2011; calls by dose curve; tested in HEK293 cells; further: potency means the concentration at half of the fitted maximal effect; on the % scale 0 is the no-effect control and ±100 the full control effect; nearly all actives have a fitted effect of over 50% in size
FMDV antiviral: High Throughput Screening for Foot and Mouth Disease Virus Antivirals | Potency, µM (highest dose often 57.9 µM), without a hit: at the top dose activity change, negative = inhibition, hits mostly inhibitors | 1.2% of 410,000 active | FMDV antiviral cell-based qHTS; calls by dose curve; tested in HEK293T cells; further: read-out not given here; potency means the concentration at half of the fitted maximal effect; on the % scale 0 is the no-effect control and ±100 the full control effect; nearly all actives have a fitted effect of over 45% in size
HCV inhibitor: qHTS Assay for Inhibitors of Hepatitis C Virus (HCV); Huh7.5.1 HCVcc-Cre infection, luciferase reporter, 44 h; Potency, µM (doses to about 41.8 µM), inactives show at the highest dose activity change, negative = inhibition, most hits filed as inhibitors; 3.4% of 340,000 active; active means well fitted inhibition curve with a large enough effect; inconclusive means small, poorly fitted or top-dose-only effect, or another doubt; inactive means no such curve, though single readings can be large or run the other way; further: potency means the concentration at half of the fitted maximal effect; on the % scale 0 is the no-effect control and ±100 the full control effect
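Compounds are dispensed onto cells plated 4 h earlier at 1,000 per well, with HCVcc-Cre virus (about 0.5 moi) added next. Following 44 h of culture, luminescent signal is measured for 15 sec after 15 min with substrate at room temperature.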
HCMV inh: qHTS Assay for inhibitors of the human cytomegalovirus (HCMV); AID 1259415, 2018; 4.5% of 410,000 active; activity change, negative = inhibition, % at 57.5 µM; HFF cells, HCMV-luciferase reporter, 72 h; hits give low values; in the data active means activity change below about -60%; inconclusive means no clear call, values can overlap the other calls; inactive means above about -39%; further: on the % scale 0 is the no-effect control and ±100 the full control effect
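Compounds were evaluated in HFFs infected with an HCMV luciferase reporter virus (MOI 1 PFU/cell). Luciferase in lysates collected 72 h post infection served as the replication measure.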
Marburg entry inh: qHTS for inhibitors of binding or entry into cells for Marburg Virus. Potency, µM (series often up to 37.8 µM), without a hit: at the top dose activity change, negative = inhibition, hits mostly inhibitors. 1.8% of 300,000 active. AID 540276, 2011. Marburg virus pseudotyped entry inhibition, cell reporter; calls by dose curve; tested in HEK293 cells; further: potency means the concentration at half of the fitted maximal effect; on the % scale 0 is the no-effect control and ±100 the full control effect
SARS PLpro yeast: qHTS of Yeast-based Assay for SARS-CoV PLP; S. cerevisiae expressing SARS-CoV PLpro, growth rescue; Potency, µM (doses to about 32.9 µM), without a hit: top-dose activity, positive = growth rescue, actives largely listed as activators; 0.19% of 330,000 active; calls by dose curve; further: potency means the concentration at half of the fitted maximal effect; 0% is about no effect; nearly all actives have a fitted effect of over 55% in size
The depositor's hits bear a star; ? = inconclusive; . = no result given; [ ] = dose if it differs, or a comment. In the library only some 8% were active in any assay of this set; here they are far more common.

SMILES	Lassa entry inh	FMDV antiviral	HCV inhibitor	HCMV inh	Marburg entry inh	SARS PLpro yeast
COc1ccc(-n2cc(-c3ccccc3)c3c(SC(C)C(C)=O)ncnc32)cc1 (stereo not drawn)	24.7%[46.1 µM]	-25.3%	.	0.3	24.6%[46.1 µM]	.
COc1ccccc1OCCCCN1CCN(C(c2ccccc2)c2ccccc2)CC1	18.4µM*	-29.6%	11.2µM*	?	?	-4.1%
COc1ccc(/C=C/c2c([N+](=O)[O-])c(=O)n(C)c(=O)n2C)c(OC)c1	.	?	11.2µM*	0.0	-5.1%[46.1 µM]	-2.8%
CC(C)OCCCn1c(=O)c2ccccc2n2c(-c3cc(Cl)ccc3O)nnc12	5.7%[46.1 µM]	-7.4%	.	-20.0	7.7%[46.1 µM]	.
CC(C)NC(=O)c1nnc2n1CCN(Cc1ccc(Cl)c(F)c1)C2	.	.	.	-1.1	.	.
CCN(CC)CCNC(=O)C(Cl)=C1C(Cl)=C(Cl)C(Cl)=C1Cl	?	22.4µM*	?	-76.3*	?	.
Cc1ccc(N(CC(=O)Nc2ccc(Cl)cc2)S(=O)(=O)c2cccc3nonc23)cc1	-11.6%[46.1 µM]	8.8%	.	1.6	-6.3%[46.1 µM]	.
COc1cccc(CN2CCCC(c3nc(-c4ccncc4)ncc3-c3ccccc3)C2)c1O (stereo not drawn)	.	-25.8%	.	.	.	.
CCCn1c2ccccc2c2cnn(CC(=O)Nc3cccc(C(=O)OCC)c3)c(=O)c21	-0.2%[46.1 µM]	-17.2%	.	-36.7	.	.
COc1ccc(CN2C(=O)C(C)Nc3ncnc(N4CCN(c5ccccc5)CC4)c32)cc1 (stereo not drawn)	.	-17.6%	-26.1%	-13.0	.	2.4%
CC1=Nc2cc(C(=O)NCCc3ccc(Cl)cc3)ccc2Sc2c(C)ccc(C)c21	?	-27.5%	.	-87.7*	?	.
COc1ccccc1-c1noc(-c2ccccc2C(=O)Nc2cccnc2)n1	-18.6%	-6.1%	11.2µM*	76.6	-19.3%	1.8%
COc1cccc(-c2nc(NC(C)(C)C)c3ccccc3n2)c1O	?	25.1µM*	?	10.7	-27.5%	-7.2%
CC(=O)Nc1ccc(NC(=O)c2oc3ccc4c(c3c2C)C(=O)CC(C)(C)O4)cc1	-12.7%[46.1 µM]	20.6%	.	23.6	.	.
CCc1ccc(NC(=O)N2c3ccccc3Sc3ccccc32)cc1	?	-13.6%	.	-17.4	1.4%[46.1 µM]	.
COc1cccc(C2/C(=C(/O)c3ccc4c(c3)OCO4)C(=O)C(=O)N2CCN2CCOCC2)c1 (stereo not drawn)	.	5.6%	4.2%	-61.8*	.	2.1%
Cc1ccc(S(=O)(=O)NCC(=O)OCC(=O)N(CCC#N)c2ccccc2)cc1	-7.1%[46.1 µM]	-4.6%	-16.0%	-63.9*	18.8%	6.2%
Cc1cc(Nc2ccc(Cl)cc2)nc(-c2ccccc2O)n1	.	19.5%	11.2µM*	-31.6	.	-3.1%
CC(Oc1ccc(Cl)cc1)C(=O)NCCN1C(=O)S/C(=C\c2cccnc2)C1=O (stereo not drawn)	?	39.8µM*	?	-70.6*	?	-12.6%
COc1ccc(CN2C(=O)C(CC(=O)NCCCCc3ccccc3)CC(C(=O)N(C(C)C)C(C)C)=C2C)cc1 (stereo not drawn)	.	-29.7%	.	18.6	.	.
Cc1ccc(-c2nnc(SCC(=O)NC(C)(C)C)nc2-c2ccc(C)cc2)cc1	?	-26.4%	.	-0.9	.	.
COc1cccc(NC(=O)C(Sc2nnc(Nc3ccccc3C)s2)c2ccccc2)c1 (stereo not drawn)	?	0.0%	?	-32.0	?	15.6%
O=C(Cn1cccc1C(=O)c1ccccc1)NCCCc1ccccc1	?	-4.4%	-11.3%	-33.1	-22.0%[46.1 µM]	2.8%
CCCCNC(=O)c1sc2ncnc(NCC3CCCO3)c2c1C (stereo not drawn)	.	0.8%	.	.	.	.
COc1ccc(C(=O)NCCNC(C)=O)cc1S(=O)(=O)NCc1ccc(Cl)cc1	-0.7%	30.3%	10.2%	61.6	-8.3%	3.8%
SMILES	Lassa entry inh	FMDV antiviral	HCV inhibitor	HCMV inh	Marburg entry inh	SARS PLpro yeast
Cc1ccc(CN2CCN(C3CCNCC3)C(=O)C2=O)cc1	15.3%[46.1 µM]	-3.0%	.	-2.6	.	.
Cc1ccc(N(CC(=O)N2CCN(c3cc(C)ccc3C)CC2)S(=O)(=O)c2c(C)nn(C)c2C)cc1	-26.3%[46.1 µM]	-29.1%	.	-71.7*	?	.
C=C(C(=O)c1ccccc1)C(NC(C)(C)C)c1ccccc1 (stereo not drawn)	?	10µM*	3.55µM*	-98.0*	?	.
Nn1c(SCc2ccc(Br)cc2)nnc1-c1ccncc1	.	-7.1%	-3.0%	-63.0*	.	0.1%
COc1ccc(-c2nc3ccccn3c2CN2CCN(c3ccccc3F)CC2)cc1	-13.0%	-27.2%	?	-60.8*	-18.4%[46.1 µM]	-2.6%
C=CC[C@@H](CC(=O)N(CCO)Cc1ccccc1)C(=O)N[C@@H](C)COC(=O)[C@@H](CC=C)Cc1ccc(F)cc1	.	?	?	-12.3	.	-8.2%
CN(C)c1ccc(-c2nccc(NCCN3CCOCC3)n2)cc1	.	4.6%	.	.	.	.
CC1Sc2ccc(S(=O)(=O)N3CCC(C(=O)Nc4cccc(Cl)c4)CC3)cc2NC1=O (stereo not drawn)	?	20µM*	3.16µM*	-99.9*	?	-1.9%
O=[N+]([O-])c1ccc(N=Nc2ccc(O)c3ccccc23)cc1	-22.6%[46.1 µM]	-25.2%	10µM*	.	?	.
COc1cc(/C=C/C(=O)CC(=O)/C=C/c2ccc(O)c(OC)c2)ccc1O	18.4µM*	?	?	-35.0	?	-69.8%
O=C(C1CCCN(S(=O)(=O)c2cccc3nsnc23)C1)N1CCN(c2ccccc2Cl)CC1 (stereo not drawn)	?	25.1µM*	.	-13.1	3.98µM*	.
CC(C)C(=O)N1CCN(c2ccc(NC(=O)c3ccc([N+](=O)[O-])o3)cc2)CC1	-17.3%	-21.4%	?	-98.2*	20.9%[46.1 µM]	-2.8%
CCOc1ccccc1N(CC(=O)Nc1ccccc1Br)S(=O)(=O)c1ccccc1	.	-20.3%	.	-62.6*	.	.
Cc1ccc(Nc2cc(C)nc(NCc3ccccc3)n2)cc1	25.9µM*	-27.9%	10µM*	-83.5*	8.2µM*	1.8%
CCCOc1ccc(CNC(=O)c2ccc3c(c2)N(Cc2ccccc2)CCS3)cc1	.	19.1%	.	-31.5	?	.
CC1CCN(CC(=O)c2ccccc2Cl)CC1	15.7%	1.2%	22.4%	-2.8	27.1%	-8.5%
CCN(CC)CCn1c(-c2ccccc2)csc1=Nc1ccccc1	?	-25.9%	.	-20.6	.	.
N#Cc1cc2c(nc1SCC(=O)Nc1ccc(Cl)c(C(F)(F)F)c1)C1CCN2CC1	-0.3%[46.1 µM]	0.0%	.	-68.4*	?	.
Cc1ccc(S(=O)(=O)N2C[C@@H]3[C@H]4CC[C@H](C4)[C@@H]3[C@@H](C)[C@@H]2c2cn(Cc3ccccc3)c3ccc(F)cc23)cc1	.	0.0%	-6.3%	-33.8	.	-6.8%
COc1cc(O)ccc1C1CC(=O)Nc2c1c(=O)nc(SCc1ccccc1C)n2C (stereo not drawn)	24.5%[46.1 µM]	-0.3%	.	-11.6	?	.
COc1ccc(OC)c2sc(NC(=O)CCS(=O)(=O)c3ccccc3)nc12	.	-9.5%	?	19.9	.	.
